Pol beta inh: qHTS Assay for Inhibitors of DNA Polymerase Beta | Pol beta primer extension/strand displacement, fluorescence kinetic | P06746 | actives 1.3% (n = 340,000) | AID 485314, 2010 | Potency, µM (series often up to 114 µM), hits mostly inhibitors
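Curves were derived by four-parameter Hill fits of normalized qHTS data. The kinetic fluorescent primer-extension read was taken at 0 and 10 min after 50 nM substrate, following a 15 min room-temperature preincubation of 10 nM enzyme with compounds.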
POLI inh: qHTS for Inhibitors of Polymerase Iota; Pol iota fluorescent replication assay, 10 min; Potency, µM (highest dose often 115 µM), usual class: inhibitors; actives 1% (n = 390,000)
Target sequence (Q9UNA4 whole entry, looked up): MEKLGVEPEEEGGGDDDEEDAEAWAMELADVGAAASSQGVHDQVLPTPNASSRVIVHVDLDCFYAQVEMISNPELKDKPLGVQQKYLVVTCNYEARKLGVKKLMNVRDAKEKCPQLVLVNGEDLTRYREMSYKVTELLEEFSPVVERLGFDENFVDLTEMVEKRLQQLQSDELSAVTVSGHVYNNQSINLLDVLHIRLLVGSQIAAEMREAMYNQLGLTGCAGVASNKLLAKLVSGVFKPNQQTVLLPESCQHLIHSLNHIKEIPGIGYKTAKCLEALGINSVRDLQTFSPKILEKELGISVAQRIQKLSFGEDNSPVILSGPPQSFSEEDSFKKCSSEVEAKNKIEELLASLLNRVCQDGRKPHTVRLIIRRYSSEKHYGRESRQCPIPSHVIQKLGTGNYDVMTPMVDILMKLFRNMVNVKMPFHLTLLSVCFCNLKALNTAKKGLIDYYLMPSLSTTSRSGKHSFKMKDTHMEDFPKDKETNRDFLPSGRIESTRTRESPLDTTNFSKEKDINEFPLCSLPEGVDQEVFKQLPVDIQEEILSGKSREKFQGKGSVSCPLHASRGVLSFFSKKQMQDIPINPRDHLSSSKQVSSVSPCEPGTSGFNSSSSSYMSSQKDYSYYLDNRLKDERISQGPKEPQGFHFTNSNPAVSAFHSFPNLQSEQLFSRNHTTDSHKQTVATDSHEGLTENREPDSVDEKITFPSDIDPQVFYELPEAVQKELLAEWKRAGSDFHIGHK
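Fluorescent replication assay read twice, at 0 min and 10 min after adding 50 nM (final) substrate. Enzyme (10 nM) and compounds were first incubated 15 min at room temperature; enzyme-free buffer wells were negative controls.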
Pol eta inh-1: qHTS for Inhibitors of Polymerase Eta; Potency, µM (series often up to 114 µM), usual class: inhibitors; actives 1.2% (n = 390,000); recombinant Pol eta, fluorescent DNA replication assay; DNA polymerase eta (Homo sapiens), Q9Y253
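Pol eta at 10 nM preincubated with compounds 15 min at room temperature; reaction started with fluorescent substrate (50 nM final) and read kinetically at 0 and 10 min.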
FEN1 inh-1: qHTS Assay for the Inhibitors of Human Flap endonuclease 1 (FEN1). P39748. Potency, µM (top dose mostly 114 µM), hits mostly inhibitors. Recombinant FEN1 flap cleavage, fluorescence, 15 min. actives 0.35% (n = 390,000); further: nearly all actives have a fitted effect of over 65% in size
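Enzyme 10 nM, 15 min RT preincubation with compound; start with substrate 50 nM final; reads at 0 and 15 min; qHTS titration, four-parameter Hill fit.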
Pol kappa inh-1: qHTS for Inhibitors of Polymerase Kappa. DNA polymerase kappa (Homo sapiens), Q9UBT6. purified Pol kappa, fluorescent DNA synthesis assay, 10 min. Potency, µM (series often up to 107 µM), most hits filed as inhibitors. actives 0.53% (n = 400,000)
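Enzyme at 10 nM met test compounds for 15 min at room temperature. Substrate addition (50 nM final) began the reaction, which was monitored by fluorescence at 0 and 10 min.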
PI5P4Ka inh: qHTS for Inhibitors of phosphatidylinositol 5-phosphate 4-kinase (PI5P4K); Phosphatidylinositol 5-phosphate 4-kinase type-2 alpha (Homo sapiens), P48426; PI5P4Kalpha enzyme, ADP-Glo luminescence, 60 min; stronger effect = lower value; max response, %; actives 1.2% (n = 330,000); AID 652105, 2013; active means max response of -50% or lower; inconclusive means between -30% and -50%; inactive means -30% or higher; further: value at the top dose of about 77 µM
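Enzyme plus substrate dispensed, test compounds pinned in, then ATP (5 microM final) added. After 60 min at RT, ADP-Glo reagent 1 for 45 min and reagent 2 for 30 min preceded luminescence imaging.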
Pol kappa inh-2: qHTS for Inhibitors of Polymerase Kappa: Confirmatory Assay for Cherry-picked Compounds; shares compounds with Pol eta inh-1; purified Pol-kappa, fluorescent strand-displacement substrate; Potency, µM, actives largely listed as inhibitors; actives 76% (n = 920)
Pol eta inh-2: qHTS for Inhibitors of Polymerase Eta: Confirmatory Assay for Cherry-picked Compounds. shares compounds with Pol eta inh-1. Pol eta primer extension, TAMRA/BHQ fluorescence, 10 min. Potency, µM, usual class: inhibitors. actives 64% (n = 2,600)
FEN1 inh-2: qHTS Assay for the Inhibitors of FEN1: Confirmatory Assay for Cherry-picked Compounds; Potency, µM, actives largely listed as inhibitors; FEN1 flap cleavage, TAMRA/BHQ2 fluorogenic DNA substrate; AID 720498, 2013; shares compounds with FEN1 inh-1; actives 79% (n = 880); further: nearly all actives have a fitted effect of over 60% in size
Hits are given with their value; n = inactive; u = inconclusive; x = not tested or not shown; [ ] = another dose, or the depositor's remark. Hits are enriched below; roughly 2.8% of the tested compounds scored in any of these assays. Unless noted, the call rests on the fitted dose curve; in most records, active means well fitted curve in the direction sought with a large enough effect; inconclusive means small, poorly fitted or top-dose-only effect, or another doubt; inactive means no such curve, though single readings can be large; an effect the other way counts as inactive or inconclusive.

SMILES	Pol beta inh	POLI inh	Pol eta inh-1	FEN1 inh-1	Pol kappa inh-1	PI5P4Ka inh	Pol eta inh-2	FEN1 inh-2	others
Cc1cc(N)c2cc(NC(=O)/C=C/c3ccccc3Cl)ccc2n1	50.1µM	n	u	u	n	u	67.5	75.7
COc1cc(/C=C2\SC(=S)N(NS(=O)(=O)c3ccc(C)cc3)C2=O)ccc1O	39.8µM	39.8µM	u	n	u	-68.5	x	67.5	Pol kappa inh-2=u
OCCCNc1c2ccccc2nc2ccccc12	17.8µM	22.4µM	n	22.4µM	79.4µM	n	x	21.3	Pol kappa inh-2=u
O=S(=O)(NCc1ccc(F)cc1)c1ccc(N2CCCCS2(=O)=O)cc1	n	n	n	n	n	x	x	x
CN1Cc2c(N)cccc2[C@H](c2ccccc2)C1	x	x	x	x	n[12 µM]	x	x	x
Cc1ccc(S(=O)(=O)Nc2cc(C)c(O)cc2C)cc1	n	n	n	n	n	n	x	x
O=C1c2ccccc2C(=O)c2c(O)c(O)cc(O)c21	x	79.4µM	31.6µM	u	50.1µM	-105.9	42.6	37.9	Pol kappa inh-2=75.2
O=C1NC(=O)/C(=C/c2ccc(-c3cc(C(=O)O)ccc3Cl)o2)S1	31.6µM	39.8µM	20µM	20µM	56.2µM	-81.9	u	37.9
COc1ccc(-c2cc(=O)c3c(O)cc(OC4OC(COC5OC(C)C(O)C(O)C5O)C(O)C(O)C4O)cc3o2)cc1O (stereo unspecified)	x	u	22.4µM	50.1µM	u	n	30.1	u	Pol kappa inh-2=11.9
O=C(Cc1ccccc1)NO	x	n	x	n	n	x	x	x
O=C(CSc1ncc(-c2ccccc2)[nH]1)Nc1ccccc1	n	n	n	n	n	x	x	x
O=C(NC(=O)c1cnccc1C(F)(F)F)Nc1ccccc1	n	n	n	n	n	n	x	x
Cc1ccc(C)c(Nc2nc3c(S(=O)(=O)c4ccc(Br)cc4)nnn3c3ccsc23)c1	17.8µM	44.7µM	n	u	u	x	x	u	Pol kappa inh-2=21.2
CCn1cc(C(=O)O)c(=O)c2cc(F)c(N/N=C/c3ccccc3[N+](=O)[O-])cc21	u	n	5.62µM	n	n	u	42.6	7.57
O=C(O)CC(C(=O)O)N1C(=O)/C(=C/c2ccc(-c3nc4ccccc4s3)o2)SC1=S (stereo unspecified)	10µM	1µM	2.82µM	35.5µM	4.47µM	n	30.1	60.1
CCCCN(C(=O)c1ccc2c(c1)OCO2)c1ccccc1	n	n	n	n	n	n	x	x
CCCCn1c(=O)[nH]c(=O)c2c1nc(CN1C(=O)c3ccccc3S1(=O)=O)n2CCC	n	n	n	n	n	n	x	x
CCCN(CC(=O)Nc1ccccc1OC)C(=O)c1ccc(=O)[nH]c1	n	n	n	n	n	n	x	x
COc1cc2nc(SCc3ccc(Cl)cc3)n3nc(CCn4nc(C)cc4C)nc3c2cc1OC	n	u	n	n	n	x	x	x
CCN=c1scc(C)n1/N=C/c1ccc(O)c(O)c1O	10µM	8.91µM	6.31µM	u	22.4µM	-50.6	67.5	u
